# For some of these results: Results with a measured potency or affinity are listed apart.
# How the values were obtained:
# Parameters in all cases: scale not given: direction of the effect not stated beside the values
# [1] = molecular target: Protein translocase subunit SecA (Escherichia coli (strain K12)) (UniProt P10408); test: Assay to Identify E. coli SecA ATPase Inhibitors; assay type: functional; settings: 30 µM
# [2] = molecular target: T1, Ubiquitin-activating enzyme e1, putative (Leishmania donovani (strain BPK282A1)) (UniProt E9BSI1); test: Leishmania donovani Ubiquitin Activating Enzyme (LdE1); assay type: functional; settings: 30 µM
# T1 sequence (whole entry): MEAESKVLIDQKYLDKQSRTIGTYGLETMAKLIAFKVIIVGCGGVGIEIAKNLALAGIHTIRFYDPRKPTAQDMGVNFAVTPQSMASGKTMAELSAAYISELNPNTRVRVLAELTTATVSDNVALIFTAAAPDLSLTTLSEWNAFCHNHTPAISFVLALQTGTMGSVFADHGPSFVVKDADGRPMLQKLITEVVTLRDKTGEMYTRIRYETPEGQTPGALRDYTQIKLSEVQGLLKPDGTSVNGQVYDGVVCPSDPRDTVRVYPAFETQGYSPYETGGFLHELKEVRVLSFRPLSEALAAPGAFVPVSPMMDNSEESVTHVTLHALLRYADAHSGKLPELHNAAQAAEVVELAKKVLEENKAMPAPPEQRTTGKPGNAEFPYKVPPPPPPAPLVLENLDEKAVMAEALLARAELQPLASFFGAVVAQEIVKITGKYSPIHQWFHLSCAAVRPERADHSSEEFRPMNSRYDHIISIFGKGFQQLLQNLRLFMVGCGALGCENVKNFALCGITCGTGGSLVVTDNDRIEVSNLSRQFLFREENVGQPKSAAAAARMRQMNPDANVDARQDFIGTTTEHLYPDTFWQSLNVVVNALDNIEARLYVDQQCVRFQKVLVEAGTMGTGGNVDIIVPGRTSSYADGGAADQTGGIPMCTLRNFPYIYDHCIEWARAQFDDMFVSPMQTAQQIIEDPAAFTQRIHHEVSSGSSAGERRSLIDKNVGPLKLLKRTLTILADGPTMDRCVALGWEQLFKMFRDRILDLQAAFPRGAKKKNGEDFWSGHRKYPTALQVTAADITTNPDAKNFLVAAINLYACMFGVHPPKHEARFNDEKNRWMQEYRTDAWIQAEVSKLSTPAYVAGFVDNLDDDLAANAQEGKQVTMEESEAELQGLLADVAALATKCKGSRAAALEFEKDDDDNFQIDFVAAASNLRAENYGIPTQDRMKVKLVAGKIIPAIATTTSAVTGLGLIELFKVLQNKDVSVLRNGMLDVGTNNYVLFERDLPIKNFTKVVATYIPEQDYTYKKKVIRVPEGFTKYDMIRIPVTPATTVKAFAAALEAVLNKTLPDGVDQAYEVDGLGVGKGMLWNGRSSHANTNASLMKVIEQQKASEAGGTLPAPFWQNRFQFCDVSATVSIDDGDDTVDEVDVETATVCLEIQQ
# [3] = molecular target: AMP-activated protein kinase, AMPK (Homo sapiens) (UniProt P54646+O43741+P54619+Q9UGJ0+Q9Y478+Q13131+Q9UGI9); test: AMP-dependent Kinase enzyme assay. An in vitro enzyme assay that detects ADP turnover that is directly proportional to AMPK activity. This uses naive AMPK that is activated during the assay with MK-8722; assay type: functional; settings: 30 µM
# [4] = molecular target: Sialic acid-binding Ig-like lectin 9 (Homo sapiens) (UniProt Q9Y336); test: Hs-Siglec9 ALPHAscreen SOP 20170721; settings: 10 µM
# Sialic acid-binding Ig-like lectin 9 (Homo sapiens), sequence (Q9Y336 whole entry): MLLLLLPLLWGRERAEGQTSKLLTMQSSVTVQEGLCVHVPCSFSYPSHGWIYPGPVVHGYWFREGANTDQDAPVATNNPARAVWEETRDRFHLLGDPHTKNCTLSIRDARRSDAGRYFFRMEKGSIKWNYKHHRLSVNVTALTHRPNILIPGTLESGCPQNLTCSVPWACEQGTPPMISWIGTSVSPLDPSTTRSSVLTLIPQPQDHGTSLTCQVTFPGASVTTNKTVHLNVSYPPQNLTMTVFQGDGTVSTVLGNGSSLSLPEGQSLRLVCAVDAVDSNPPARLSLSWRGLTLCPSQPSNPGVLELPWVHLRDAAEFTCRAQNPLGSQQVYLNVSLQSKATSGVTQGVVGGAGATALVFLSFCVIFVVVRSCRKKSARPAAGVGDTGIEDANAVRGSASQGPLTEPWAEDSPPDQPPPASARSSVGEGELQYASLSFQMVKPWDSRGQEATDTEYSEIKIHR
# Trypanosoma cruzi = test: Trypanosoma cruzi phosphomannomutase and mannose-1-phosphate guanylyltransferase assay; assay type: functional; settings: 10 µM
# [5] = molecular target: T2, Arginase-2, mitochondrial (Homo sapiens) (UniProt P78540); test: in vitro enzyme assay to detect the production of urea directly proportional to the activity of Arginase II; assay type: functional; settings: 33.3 µM; also: in the data most compounds retested in dose-response had high values
# T2 sequence (whole entry): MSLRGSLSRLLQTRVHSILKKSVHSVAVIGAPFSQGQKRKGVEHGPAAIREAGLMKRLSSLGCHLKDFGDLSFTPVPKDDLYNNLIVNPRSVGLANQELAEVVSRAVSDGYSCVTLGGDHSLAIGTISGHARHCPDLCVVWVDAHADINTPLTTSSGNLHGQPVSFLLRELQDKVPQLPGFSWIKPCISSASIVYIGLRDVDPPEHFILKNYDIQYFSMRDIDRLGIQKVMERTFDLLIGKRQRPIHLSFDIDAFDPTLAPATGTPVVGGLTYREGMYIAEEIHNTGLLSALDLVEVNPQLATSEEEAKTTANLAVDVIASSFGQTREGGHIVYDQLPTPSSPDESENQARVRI
# [6] = molecular target: T3, Proteasome subunit beta (Trypanosoma cruzi) (UniProt O96673); test: Trypanosoma cruzi proteasome chymotrypsin-like activity (TcProtChymo) assay.; also: in the data most compounds retested in dose-response had high values; assay type: functional; settings: 9.37 µM
# T3 sequence (whole entry): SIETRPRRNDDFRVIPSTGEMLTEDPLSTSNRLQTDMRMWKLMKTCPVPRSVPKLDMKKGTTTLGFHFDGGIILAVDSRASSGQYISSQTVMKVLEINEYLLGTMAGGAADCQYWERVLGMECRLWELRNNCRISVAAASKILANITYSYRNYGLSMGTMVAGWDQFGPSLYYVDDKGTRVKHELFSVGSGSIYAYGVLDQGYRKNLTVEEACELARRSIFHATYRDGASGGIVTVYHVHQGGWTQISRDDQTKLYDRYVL
# Homo sapiens = species: Homo sapiens; test: To identify inhibition of the IFN signalling (Jak-Stat) pathway via expression of an eGFP reporter gene under the control of an IFN-stimulated response element (ISRE) containing MxA promoter.; assay type: functional; settings: 30 µM
# [7] = molecular target: T4, Tyrosyl-tRNA synthetase, putative (Trypanosoma cruzi (strain CL Brener)) (UniProt Q4DSP6); test: Trypanosoma cruzi tyrosyl tRNA synthetase (TcYRS) _High Tyrosine SOP; assay type: functional; settings: 30 µM; also: in the data most compounds retested in dose-response had high values
# T4 sequence (whole entry): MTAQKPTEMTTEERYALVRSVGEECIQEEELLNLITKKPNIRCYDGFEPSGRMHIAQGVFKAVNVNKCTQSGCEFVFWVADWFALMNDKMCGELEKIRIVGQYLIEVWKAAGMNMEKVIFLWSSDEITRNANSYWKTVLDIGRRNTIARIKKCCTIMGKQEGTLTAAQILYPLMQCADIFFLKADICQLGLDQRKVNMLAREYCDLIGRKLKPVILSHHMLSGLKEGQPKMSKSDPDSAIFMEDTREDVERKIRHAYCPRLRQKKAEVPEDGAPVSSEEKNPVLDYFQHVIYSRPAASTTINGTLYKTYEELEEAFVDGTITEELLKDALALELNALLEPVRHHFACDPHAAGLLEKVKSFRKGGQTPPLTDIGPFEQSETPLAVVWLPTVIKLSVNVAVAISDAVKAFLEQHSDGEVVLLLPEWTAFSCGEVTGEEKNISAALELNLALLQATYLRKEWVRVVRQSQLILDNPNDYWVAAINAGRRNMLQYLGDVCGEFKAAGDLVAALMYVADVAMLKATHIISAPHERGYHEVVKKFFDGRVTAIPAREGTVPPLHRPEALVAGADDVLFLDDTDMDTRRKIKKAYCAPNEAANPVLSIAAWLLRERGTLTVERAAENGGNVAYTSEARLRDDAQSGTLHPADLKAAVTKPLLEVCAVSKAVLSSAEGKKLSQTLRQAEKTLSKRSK
# [8] = molecular target: T4, Tyrosyl-tRNA synthetase, putative (Trypanosoma cruzi (strain CL Brener)); test: Trypanosoma cruzi tyrosyl tRNA synthetase (TcYRS) SOP; assay type: functional; settings: 30 µM
# [9] = molecular target: Chromo domain-containing protein 1 (Saccharomyces cerevisiae (strain ATCC 204508 / S288c) (Baker's yeast)) (UniProt P32657); test: ScCHD-1 Enzyme Inhibition Assay; assay type: functional; settings: 30 µM; also: in the data most compounds retested in dose-response had high values
# Chromo domain-containing protein 1 (Saccharomyces cerevisiae (strain ATCC 204508 / S288c) (Baker's yeast)), sequence (P32657 whole entry, the tested form may be a part): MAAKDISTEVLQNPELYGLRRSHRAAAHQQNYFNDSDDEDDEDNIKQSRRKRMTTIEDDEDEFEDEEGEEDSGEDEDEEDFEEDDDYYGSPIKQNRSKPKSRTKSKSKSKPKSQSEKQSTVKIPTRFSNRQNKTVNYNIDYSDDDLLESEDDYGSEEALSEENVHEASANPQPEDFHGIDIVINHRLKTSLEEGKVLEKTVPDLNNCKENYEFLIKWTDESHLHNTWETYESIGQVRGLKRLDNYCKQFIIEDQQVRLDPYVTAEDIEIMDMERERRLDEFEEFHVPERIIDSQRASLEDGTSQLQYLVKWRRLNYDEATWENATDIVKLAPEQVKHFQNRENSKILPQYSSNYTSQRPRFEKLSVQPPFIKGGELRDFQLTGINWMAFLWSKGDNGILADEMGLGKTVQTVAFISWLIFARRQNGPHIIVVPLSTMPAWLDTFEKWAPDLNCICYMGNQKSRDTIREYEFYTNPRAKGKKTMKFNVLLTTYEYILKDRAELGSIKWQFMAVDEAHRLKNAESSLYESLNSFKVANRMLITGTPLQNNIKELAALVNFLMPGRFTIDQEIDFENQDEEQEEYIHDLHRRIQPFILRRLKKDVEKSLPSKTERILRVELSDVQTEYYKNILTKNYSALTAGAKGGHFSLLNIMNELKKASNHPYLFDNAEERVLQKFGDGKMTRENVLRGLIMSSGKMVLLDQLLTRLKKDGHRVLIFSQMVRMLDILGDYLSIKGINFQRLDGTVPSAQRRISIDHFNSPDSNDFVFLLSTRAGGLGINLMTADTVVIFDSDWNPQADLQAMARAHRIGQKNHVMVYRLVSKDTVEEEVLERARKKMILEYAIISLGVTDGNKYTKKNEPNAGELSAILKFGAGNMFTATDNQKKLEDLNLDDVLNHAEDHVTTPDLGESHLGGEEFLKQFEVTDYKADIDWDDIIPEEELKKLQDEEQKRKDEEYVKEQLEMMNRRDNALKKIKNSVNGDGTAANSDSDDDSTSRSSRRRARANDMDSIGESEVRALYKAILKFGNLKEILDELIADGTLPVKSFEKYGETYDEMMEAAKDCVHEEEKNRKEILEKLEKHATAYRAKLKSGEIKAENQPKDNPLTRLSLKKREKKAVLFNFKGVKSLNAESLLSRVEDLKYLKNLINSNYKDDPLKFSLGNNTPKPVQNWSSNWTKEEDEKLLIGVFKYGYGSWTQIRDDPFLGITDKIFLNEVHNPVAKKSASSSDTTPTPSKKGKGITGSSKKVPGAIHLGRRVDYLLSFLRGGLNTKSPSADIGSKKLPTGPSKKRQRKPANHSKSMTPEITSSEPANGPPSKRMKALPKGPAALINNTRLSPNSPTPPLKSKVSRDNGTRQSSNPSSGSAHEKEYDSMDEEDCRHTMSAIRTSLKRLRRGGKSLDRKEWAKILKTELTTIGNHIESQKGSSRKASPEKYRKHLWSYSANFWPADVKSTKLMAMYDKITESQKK
# Protein translocase subunit SecA (Escherichia coli (strain K12)), sequence (P10408 whole entry): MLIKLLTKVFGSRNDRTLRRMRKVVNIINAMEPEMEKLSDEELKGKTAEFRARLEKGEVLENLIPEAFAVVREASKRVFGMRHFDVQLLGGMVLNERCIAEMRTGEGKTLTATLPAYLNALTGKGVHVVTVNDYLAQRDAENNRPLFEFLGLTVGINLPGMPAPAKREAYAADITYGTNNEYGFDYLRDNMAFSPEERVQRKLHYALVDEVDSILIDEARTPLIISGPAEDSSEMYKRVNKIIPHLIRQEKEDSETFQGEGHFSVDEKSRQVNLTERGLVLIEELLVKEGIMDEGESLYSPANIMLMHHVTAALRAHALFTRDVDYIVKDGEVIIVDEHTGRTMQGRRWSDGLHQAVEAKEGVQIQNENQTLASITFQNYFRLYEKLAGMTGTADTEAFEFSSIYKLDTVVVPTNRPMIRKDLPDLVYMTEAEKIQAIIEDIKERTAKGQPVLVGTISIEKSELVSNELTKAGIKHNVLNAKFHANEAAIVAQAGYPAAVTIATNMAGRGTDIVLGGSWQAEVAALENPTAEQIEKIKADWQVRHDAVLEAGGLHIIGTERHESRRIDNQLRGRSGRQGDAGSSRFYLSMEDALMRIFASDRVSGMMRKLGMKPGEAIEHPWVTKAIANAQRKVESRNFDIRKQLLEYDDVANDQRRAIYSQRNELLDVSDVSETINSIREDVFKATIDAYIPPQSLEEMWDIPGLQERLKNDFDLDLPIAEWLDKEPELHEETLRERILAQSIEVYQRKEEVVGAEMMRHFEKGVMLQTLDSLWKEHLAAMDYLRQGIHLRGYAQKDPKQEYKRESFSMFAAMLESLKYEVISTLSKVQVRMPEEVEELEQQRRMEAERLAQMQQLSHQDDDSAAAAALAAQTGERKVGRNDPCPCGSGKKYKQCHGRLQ
Compound,Percent Effect [1] [%],Percent Effect [2] [%],Percent Effect [3] [%],Percent Effect [4] [%],Percent Effect (Trypanosoma cruzi) [%],Percent Effect [5] [%],Percent Effect [6] [%],Percent Effect (Homo sapiens) [%],Percent Effect [7] [%],Percent Effect [8] [%],Percent Effect [9] [%]
CC(=O)N1CCN(CC2CCOc3ccccc3C2)CC1 (stereo not drawn),-5.96,-1.39,-8.25,5.04,-5.34,0.883,14.6,-1.92,1.05,-7.69,-1.42
CCc1nnc2n1CCN(C(=O)COCCc1ccccc1)C2,-5.81,15.8,-4.37,7.1,-2.71,1.8,1.78,-1.11,3.45,13.6,-2.89
CCN(C)c1ncnc2c1CCN(C(=O)c1ccno1)CC2,-6.78,13.3,0.989,3.39,-4.05,-46.4,5.81,-5.04,4.17,7.5,-5.33
Cc1nn(C)c(C)c1C1CCCN1C(=O)c1cc[nH]n1 (stereo not drawn),-3.64,3.8,5.29,4,-4.41,-1.07,5.49,10.6,-1.04,7.59,7.31
O=C(Nc1ccccn1)C1=NN(c2ccccc2)C(=O)CN1,0.648,25.3,-3.03,-13.4,1.6,-5.32,11.9,9.82,6.4,24.1,-12.2
O=C(c1ncccn1)N1C[C@H]2CCC[C@@]2(COCC2CCOCC2)C1,-5.07,10.8,1.99,-7.31,6.16,-0.319,19.9,25.2,6.49,15.4,2.35
CS(=O)(=O)NC[C@@H]1OC[C@H]2CN(C(=O)c3ccc[nH]3)CC[C@H]21,-1.96,-187,4.44,3.67,-18.5,-44.3,10.6,-0.978,-265,-628,-2.84
O=C(CC1CC1)NCc1cn2c(n1)CN(CC1CC1)CC2,-3.1,13.3,16.6,-9.15,-3.54,1.63,10.7,3.1,-3.19,8.97,-5.22

# — ChEMBL document CHEMBL3988442, “University of Dundee, Small-Polar-MMV Screening Library” (2021)
